About 83,000 compounds went through this panel and 20% of them were active in at least one assay; those are over-represented in the sample as a whole.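 Method: cells in 96-well plates; compound added at one concentration; 48 h incubation; percent growth measured; values under 10 scored active.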 The source made the active and inactive calls.
How the values were obtained:
Assay in all cases: NCI-60 one-dose screen, 48 h (100 = growth as untreated, 0 = no growth, -100 = all killed)
Conditions in all cases: 10 µM unless noted
NCI-H23 lung = tested on: NCI-H23 lung
NCI-H226 lung = tested on: NCI-H226 lung
NCI-H322M lung = tested on: NCI-H322M lung
HOP-62 NSCLC = tested on: HOP-62 NSCLC
NCI-H460 lung = tested on: NCI-H460 lung
HOP-92 NSCLC = tested on: HOP-92 NSCLC
NCI-H522 lung = tested on: NCI-H522 lung
A549/ATCC NSCLC = tested on: A549/ATCC NSCLC
786-0 renal = tested on: 786-0 renal
COLO 205 colon = tested on: COLO 205 colon

Measured: growth

COc1cc(/C=N/NC(=O)Cn2c(C(C)C)nc3ccccc32)ccc1O
inactive: NCI-H23 lung 94.9% | NCI-H226 lung 93.7% | NCI-H322M lung 93.5% | HOP-62 NSCLC 92.9% | NCI-H460 lung 97.7% | HOP-92 NSCLC 82.3% | NCI-H522 lung 92.4% | A549/ATCC NSCLC 105% | 786-0 renal 104% | COLO 205 colon 109%

O=c1c2cc(F)ccc2sc2c(NCCCN3CCCC3)nc3ccccc3c12
inactive: NCI-H23 lung 64.2% | NCI-H226 lung 79.2% | NCI-H322M lung 64.1% | HOP-62 NSCLC 63.5% | NCI-H460 lung 12% | HOP-92 NSCLC 25.1% | NCI-H522 lung 25.1% | A549/ATCC NSCLC 52.8% | 786-0 renal 37.1% | COLO 205 colon 46%

CC(=O)OC1CCC2(C)C(=CC3C4CCC(=O)C4(C)CCC32)C1 (stereo not given)
inactive: NCI-H23 lung 102% | NCI-H226 lung 107% | NCI-H322M lung 113% | HOP-62 NSCLC 111% | NCI-H460 lung 108% | HOP-92 NSCLC 101% | NCI-H522 lung 96.9% | A549/ATCC NSCLC 101% | 786-0 renal 102% | COLO 205 colon 94%

OC(c1cccc(-n2ccc(C(F)(F)F)n2)c1)c1cnccc1NC1CCCCCC1 (stereo not given)
inactive: NCI-H23 lung 53.1% | NCI-H226 lung 67.3% | HOP-62 NSCLC 73.7% | NCI-H522 lung 43.9% | A549/ATCC NSCLC 50.2% | 786-0 renal 28.9%
active: NCI-H322M lung 6.47% | NCI-H460 lung -64.6% | HOP-92 NSCLC -5.13% | COLO 205 colon -47.2%

COc1ccc(C(=O)COc2ccc(/C=C3\Oc4ccccc4C3=O)cc2)cc1
inactive: NCI-H23 lung 92.9% | NCI-H226 lung 88% | NCI-H322M lung 108% | HOP-62 NSCLC 90.8% | NCI-H460 lung 102% | HOP-92 NSCLC 75.8% | NCI-H522 lung 63% | A549/ATCC NSCLC 99% | 786-0 renal 98.1% | COLO 205 colon 99.2%

N#CC1=C(/N=C/c2ccccc2)Oc2c(ccc3ccccc23)C1c1ccccc1 (stereo not given)
active: NCI-H522 lung -4.7% | COLO 205 colon -23.2%
inactive: NCI-H23 lung 28.6% | NCI-H226 lung 52.9% | NCI-H322M lung 45.6% | HOP-62 NSCLC 21.1% | NCI-H460 lung 11.6% | HOP-92 NSCLC 50.4% | A549/ATCC NSCLC 21% | 786-0 renal 23.2%

CC(C)Sc1nc(NNC(N)=S)c(C#N)c(-c2ccc(F)cc2)n1
inactive: NCI-H23 lung 102% | NCI-H226 lung 94.7% | NCI-H322M lung 99.1% | HOP-62 NSCLC 101% | NCI-H460 lung 102% | HOP-92 NSCLC 70.2% | NCI-H522 lung 85.2% | A549/ATCC NSCLC 92.5% | 786-0 renal 90.5% | COLO 205 colon 106%

O=C1CC(N2C(=O)/C(=C/C(Cl)=C\c3ccc([N+](=O)[O-])cc3)SC2=S)C(=O)N1c1ccc(O)cc1 (stereo not given)
active: NCI-H23 lung -41.7% | NCI-H226 lung -64% | HOP-62 NSCLC 5.91% | NCI-H460 lung 0.922% | HOP-92 NSCLC -6.73% | NCI-H522 lung -24.1% | 786-0 renal -3.2% | COLO 205 colon -42.9%
inactive: NCI-H322M lung 12.2% | A549/ATCC NSCLC 15.6%

Cc1cccc(Cc2cnc(NC(=O)c3ccc4nnsc4c3)s2)c1
inactive: NCI-H23 lung 92.7% | NCI-H226 lung 102% | NCI-H322M lung 97.4% | HOP-62 NSCLC 79.8% | NCI-H460 lung 114% | HOP-92 NSCLC 74.7% | NCI-H522 lung 77% | A549/ATCC NSCLC 96.2% | 786-0 renal 96% | COLO 205 colon 94.8%

CC(C)CCC[C@@H](C)[C@H]1CC[C@H]2[C@@H](Nc3ccc(O)cc3)CCC[C@]12C
active: NCI-H522 lung -42.6%
inactive: NCI-H23 lung 84.2% | NCI-H226 lung 105% | NCI-H322M lung 105% | HOP-62 NSCLC 108% | NCI-H460 lung 104% | HOP-92 NSCLC 136% | A549/ATCC NSCLC 95.5% | 786-0 renal 109% | COLO 205 colon 95.5%

C=C1C(=O)O[C@H]2[C@H]1CC/C(COC(=O)C(=O)c1c[nH]c3ccccc13)=C\CC[C@@]1(C)O[C@@H]21
inactive: NCI-H322M lung 24.6%
active: NCI-H23 lung -42.8% | NCI-H226 lung -61.6% | HOP-62 NSCLC 2.66% | NCI-H460 lung 6.72% | HOP-92 NSCLC -74.3% | NCI-H522 lung -62% | A549/ATCC NSCLC 9.03% | 786-0 renal -75.8% | COLO 205 colon -62.2%

O=c1c2c3c(sc2n2c(-c4cn(-c5ccccc5)nc4-c4ccc(Cl)cc4)nnc2n1Cc1ccccc1)CCCC3
inactive: NCI-H23 lung 94.3% | NCI-H226 lung 107% | NCI-H322M lung 102% | HOP-62 NSCLC 94.6% | NCI-H460 lung 106% | HOP-92 NSCLC 81.8% | NCI-H522 lung 77.5% | A549/ATCC NSCLC 105% | 786-0 renal 99.6% | COLO 205 colon 111%

O=C(Nc1cccc2c(O)c(N=Nc3ccc(S(=O)(=O)Nc4nccs4)cc3)cc(N=Nc3ccc(S(=O)(=O)Nc4nccs4)cc3)c12)C(Cl)Cl
inactive: NCI-H23 lung 103% | NCI-H226 lung 98.8% | NCI-H322M lung 89.7% | HOP-62 NSCLC 96.8% | NCI-H460 lung 73.4% | HOP-92 NSCLC 24.7% | A549/ATCC NSCLC 92.2% | 786-0 renal 103% | COLO 205 colon 99%
active: NCI-H522 lung -42.5%

CC(=O)C(C)Cc1cc2c(cc1C)C(C)(C)CCC2(C)C (stereo not given)
inactive: NCI-H23 lung 95.3% | NCI-H226 lung 99.5% | NCI-H322M lung 97.8% | HOP-62 NSCLC 82.4% | NCI-H460 lung 107% | HOP-92 NSCLC 85.7% | NCI-H522 lung 85.3% | A549/ATCC NSCLC 79.2% | 786-0 renal 95.2% | COLO 205 colon 105%

O=C(NC(Cc1nnc2n(Cc3ccccc3)c(=O)c3c4c(sc3n12)CCCC4)c1ccc(Cl)cc1)c1ccccc1 (stereo not given)
inactive: NCI-H23 lung 82.2% | NCI-H226 lung 97.6% | NCI-H322M lung 108% | HOP-62 NSCLC 77.2% | NCI-H460 lung 101% | HOP-92 NSCLC 76.8% | NCI-H522 lung 75.8% | A549/ATCC NSCLC 98.9% | 786-0 renal 38.3% | COLO 205 colon 106%
